# According to PMC13494018:
# A number with no mark means an inactive call. How the calls were made is not given here.
# Target: VTCN1, Q7Z7D3
# Sequence (Q7Z7D3 whole entry): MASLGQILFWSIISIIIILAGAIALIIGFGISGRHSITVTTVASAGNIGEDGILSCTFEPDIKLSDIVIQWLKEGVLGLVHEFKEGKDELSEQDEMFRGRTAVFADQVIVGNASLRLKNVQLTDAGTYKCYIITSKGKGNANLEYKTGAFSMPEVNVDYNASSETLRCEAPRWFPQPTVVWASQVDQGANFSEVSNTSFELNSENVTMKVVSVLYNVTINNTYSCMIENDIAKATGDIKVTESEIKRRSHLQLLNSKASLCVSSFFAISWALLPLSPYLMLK
row,Binder,binding in a display sort
1,design_601_c3fd07b4-2f34-4ad8-bd4e-2749faf628eb_72_dldesign_0_cycle1_af2pred (protein) AAAAAAKKAEADATQLDLIAKSTEAIKDKVSPETVADVFAPAAAAYEKAAKLWSGNPAKAAEFKAKAKEMKAKYEKAKKEAE,not found
2,design_601_c3fd07b4-2f34-4ad8-bd4e-2749faf628eb_83_dldesign_0_cycle1_af2pred (protein) NEEAKKAYEKAKKVIEKVLKLAKENPELAEAEEQAKKALEKAEEGLKKGDVGLTESALTRAEHLLEVAEAKIAA,not found
3,design_601_c3fd07b4-2f34-4ad8-bd4e-2749faf628eb_190_dldesign_0_cycle1_af2pred (protein) SMEGQELKDKAVDALGDAHLLKIKGKEIDPEIVKIAEKAEEAAKKALKLIKEGNLEEAKEELEKAEELVKKAKELLKKKE,not found
4,design_601_c3fd07b4-2f34-4ad8-bd4e-2749faf628eb_257_dldesign_0_cycle1_af2pred (protein) VELAKEMKKLIAEAARAAKEDPKKAAKLLKEAAKKAKEIGEIAEPAAKLLEEAAKLLEEGPEKAPEAATLLSEARAEANYVIKSLEL,not found
5,design_601_c3fd07b4-2f34-4ad8-bd4e-2749faf628eb_334_dldesign_0_cycle1_af2pred (protein) DPASEEAKKLADKMRTAQRLFKQAGLALKEGKRDVDAVAEGYALAKEADPEFAEALEEALKKSVGEEKGTALIEEAKALAKAKAAA,not found
6,design_601_c3fd07b4-2f34-4ad8-bd4e-2749faf628eb_352_dldesign_0_cycle1_af2pred (protein) AKEDQEASSEMMRYLTKAGKLAKEIGEEEYEKALKEREKVLELSVEDPKKGLEAAKEVLKEYEEKYKKAEEEKKA,not found
7,design_601_c3fd07b4-2f34-4ad8-bd4e-2749faf628eb_419_dldesign_0_cycle1_af2pred (protein) GKEELLKKAKKAMEETKKAIKEGKKLIKEGASKEELEKAAEELRKKAKEVRELGKELPELKPEAAKVAQEAYETAAELDVEAKKK,not found
8,design_601_c3fd07b4-2f34-4ad8-bd4e-2749faf628eb_461_dldesign_0_cycle1_af2pred (protein) SAEEEAKKLLEEVKKAMSAANFAMAEDLEEGEKAWEEAKKKAKELLEKAEKLNKEEAKKVKEAVEKGEKTYKRIKKDHEEAEKRAKER,not found
9,design_601_c3fd07b4-2f34-4ad8-bd4e-2749faf628eb_475_dldesign_0_cycle1_af2pred (protein) DEFTEKAKEFAEEVKKKSKELVAKAEAGDAETAKEKRKEAVKLLSEAFSLSVKAKKESKEAYEYMKEAEEIASDAVIKISEIEKKKAA,not found
10,design_601_c3fd07b4-2f34-4ad8-bd4e-2749faf628eb_503_dldesign_0_cycle1_af2pred (protein) AEKAIGNAHAYKNILKSEAEWSKKLPLEERKKRLKELVEEIAKIAAEAGEEVAEKFRKEAEAFAEEALKKQEEE,not found
11,design_601_c3fd07b4-2f34-4ad8-bd4e-2749faf628eb_587_dldesign_0_cycle1_af2pred (protein) NEEKAKTALSEGNAYYRMALDAVKIGVKKEDVLALIDEAEKYFEKAAELYKDNPEKAKKIKELGKEKTEEARKALEEA,not found
12,design_601_c3fd07b4-2f34-4ad8-bd4e-2749faf628eb_592_dldesign_0_cycle1_af2pred (protein) SSADILREYRRALQEATKAAAAADPANKEEILKEGAKAREEVVDAFSESDELGKKTAEEQLAKIKARKKAAE,not found
13,design_601_c3fd07b4-2f34-4ad8-bd4e-2749faf628eb_648_dldesign_0_cycle1_af2pred (protein) GTEEALERVRRGAERARRLLDEARKYGADKEKVDALTKEADEALAAAEENPEKAPEYLKRIAEISAEAAELRAEAFAKK,not found
14,design_601_c3fd07b4-2f34-4ad8-bd4e-2749faf628eb_731_dldesign_0_cycle1_af2pred (protein) AEAKKELTEEVFEALEYRNEIERKDPELGKKARELLRKAFEEGRKLIKADPEEGTKKAAEIVKKVREEIKKLAE,not found
15,design_601_c3fd07b4-2f34-4ad8-bd4e-2749faf628eb_821_dldesign_0_cycle1_af2pred (protein) EAAAAAAAGEEARRLTRKRLERAEEAEKTKSPLQAANAWLAASEFARHAAEALAKNYPSATETIAELRALAEEAEAKAKELL,not found
16,design_601_c3fd07b4-2f34-4ad8-bd4e-2749faf628eb_877_dldesign_0_cycle1_af2pred (protein) NEKAKEALKENKEAAELARKLAKEGIAPEEAARLAQKLQETAAVMKMADKVPKETLEEAIKEGKKAAEEVKKLAKA,not found
17,design_601_c3fd07b4-2f34-4ad8-bd4e-2749faf628eb_1122_dldesign_0_cycle1_af2pred (protein) MEEEKIRKRQAELLKEEAEKEMAAAKASTDAAEAANLGLFARQLYRSAAKIDKENKEEYLKLAEKAEEETKAIVAAKKAA,not found
18,design_601_c3fd07b4-2f34-4ad8-bd4e-2749faf628eb_1384_dldesign_0_cycle1_af2pred (protein) SKIELLKKAAEYVEEAAKLAKEGGRVSDVIKLLQKAYELAKKAGDEETAKLIKEAAFAVPDPEKAYKLLKEAAERLKEKAKKLE,not found
19,design_601_c3fd07b4-2f34-4ad8-bd4e-2749faf628eb_1417_dldesign_0_cycle1_af2pred (protein) EEEKLKEAAKRLHEAREKTNEAEQKLKLEGKKNAEELKKELEAAAKVAKAVAEEVKANPEYAKIAETLAKRAEKAAQEA,not found

row,Binder,binding in a display sort
1,design_601_c3fd07b4-2f34-4ad8-bd4e-2749faf628eb_1485_dldesign_0_cycle1_af2pred (protein) GYKERAKKEIEEAKKNLEKAKADPSTAVSLLTDAIAHANAAKSLAEKLEKTDPETGKELIEEAKEIREEAKKVLAERNAA,not found
2,design_601_c3fd07b4-2f34-4ad8-bd4e-2749faf628eb_1497_dldesign_0_cycle1_af2pred (protein) SMEEEEQRRRAIEELKRLMELADKSPSEIAKATREAVAATPLYAERIRKVGTAMMFNPEEGKKLAEEAIKELE,binds (active)
3,design_601_c3fd07b4-2f34-4ad8-bd4e-2749faf628eb_1838_dldesign_0_cycle1_af2pred (protein) SMAEEILKEFLELAKVMAEDPEKGAKLFAEKVKELDPSIYPFAEAAAKKAAEEGAPLEELERAARAFANVVTT,not found
4,design_601_c3fd07b4-2f34-4ad8-bd4e-2749faf628eb_1863_dldesign_0_cycle1_af2pred (protein) SEYEKELAKAEAFVKEALKKSKEEFIAETKKLFEEGSPVYQSALMRALTKAAKEYKDDPEKQKKALDARDTIVD,not found
5,design_601_c3fd07b4-2f34-4ad8-bd4e-2749faf628eb_1953_dldesign_0_cycle1_af2pred (protein) AVAAKAQAALDRTAALREKHPEAKEYLDKAEEEAKKALADPANAAEYLKKAANYLQEAYQEASEYEFKKK,not found
6,design_601_c3fd07b4-2f34-4ad8-bd4e-2749faf628eb_1955_dldesign_0_cycle1_af2pred (protein) MEQEKKDEELLKKVKELGKEATEKSLEDPEKAKEYRKKLIEEAKKAAAEASPEYAKKIAEEAQKAQEEITEAQVEGEKKKK,not found
7,design_601_c3fd07b4-2f34-4ad8-bd4e-2749faf628eb_2023_dldesign_0_cycle1_af2pred (protein) MREEIIKAIKEAVKELKKLGKLAKEAKKKNPEIGKEAEKDAKKLQKELFEALSSENAVEKLKEVKEKTKKKIEEIKKKVEE,not found
8,design_601_c3fd07b4-2f34-4ad8-bd4e-2749faf628eb_2200_dldesign_0_cycle1_af2pred (protein) SSEYSKKLAEDLKTFVKNIRDIAKESGDPAVVEQAKAVMAAFVTSEEAGVAAAKKLEAYTKETTNPALAAKAATAYDALKNIADG,not found
9,design_601_c3fd07b4-2f34-4ad8-bd4e-2749faf628eb_2221_dldesign_0_cycle1_af2pred (protein) GAAEEAKKALKEAKERIEKVATPETKEFHEKLKEEMEKKVKELMAGDPVEGAKAAAKAAAAYAQEAYEASAEARAKEIIKK,not found
10,design_601_c3fd07b4-2f34-4ad8-bd4e-2749faf628eb_2283_dldesign_0_cycle1_af2pred (protein) AAAEDEAKRALAKKKAEEAKKLAKEAVEGNAEKAEKAAKELEKILKELRALGKAASPAAKAALTAAAHTAAEAYAEAYSAAVVKKEKE,not found
11,design_601_c3fd07b4-2f34-4ad8-bd4e-2749faf628eb_2299_dldesign_0_cycle1_af2pred (protein) MEAKEKAEKAIKRAKEIGEKLIKKVAFNPEAAEKVKKLTEEAIEAIKKDPEEGIKKGAEILQKAREYAAEVLAKN,not found
12,design_601_c3fd07b4-2f34-4ad8-bd4e-2749faf628eb_2331_dldesign_0_cycle1_af2pred (protein) HMEEEAYKAKVEKAKAAMKEAADKLVSDPEAAKKQITQIAKDTAKELIATGTPAGKAAAQDALAEATAAKTELDKKAK,not found
13,design_601_c3fd07b4-2f34-4ad8-bd4e-2749faf628eb_2458_dldesign_0_cycle1_af2pred (protein) MEKAKEEALKLIKELLEATKLPKGKASQIALELAAEADWLAKKSSPEAAELFNALAEAARAVVKDKEKGKELAKKVKEKVEK,not found
14,design_602_0a1f3d3d-7d26-454b-9b34-ebe8ef9bc7d4_19_dldesign_0_cycle1_af2pred (protein) MEEEEELKKKKEELLKLKKKLEEAYDIAAELAAKNPEYLDEVLEKYREGLRYLKLGGENPENYEEYYEKAKEKLKEIEEIAKKLK,not found
15,design_602_0a1f3d3d-7d26-454b-9b34-ebe8ef9bc7d4_95_dldesign_0_cycle1_af2pred (protein) MEELAKKAEEVVEESGEALAKAPREKWPEISELRHESLRALREAGENPETREEHLKEGEKYLEEAKKLAEKGAKE,not found
16,design_602_0a1f3d3d-7d26-454b-9b34-ebe8ef9bc7d4_127_dldesign_0_cycle1_af2pred (protein) AEEERRKALAKKRAERAKALAVEAKKEGNEEAAKYYEKAAELYAKAAEAPPEERGKLVDEAVEYYGEGELEKIKFK,not found
17,design_602_0a1f3d3d-7d26-454b-9b34-ebe8ef9bc7d4_149_dldesign_0_cycle1_af2pred (protein) VVEKALKEMEKYIEKAKEEAIKINPKAKEYIEKRAKRIREEAKKGAEEAKKLYKEDPEKGKEKAKEALKKTKGLAESLIEHAKFSAK,not found
18,design_602_0a1f3d3d-7d26-454b-9b34-ebe8ef9bc7d4_194_dldesign_0_cycle1_af2pred (protein) AVEAAIEALEELAKKAPPELAEYLKRTAEAAKKAGEKVLRYAVRAAAYATIALEGSPEVAAEAIKKAKEQAEKAEKIAKE,not found
19,design_602_0a1f3d3d-7d26-454b-9b34-ebe8ef9bc7d4_204_dldesign_0_cycle1_af2pred (protein) SEEEKKKELLEKTEENKKYLEELRKKYEADPSYKVEAATAEAGVKAAEEAKGENFEEAAEKAQKAYNTFKRMEEAEEEAKKRA,not found
